From PubChem BioAssay AID1159580 (chemical genetic matrix, 2015)
Among all 5,500 compounds or so, about 2,000 (36%) were called active. About 18% were inconclusive and are not listed. Rule as the data show it: active = normalized growth mostly below about 0.91 (no sharp cut-off); inconclusive = no clear call, values can overlap the other calls; inactive = mostly above about 0.92. Some of the results follow.

Experiment: chemical genetic growth profiling, strain panel (AID 1159580);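 also: tested at 20 µM; growth read once vehicle control cultures reached saturation at 30 °C; 1 = growth at the plate median or of vehicle wells; lower values mean less growth of the strain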
Settings: S. cerevisiae deletion strains, growth OD

Measured: normalized growth

OC[C@H]1O[C@@H](n2cnc3c(Nc4ccccc4)ncnc32)C(O)[C@H]1O (some centres not stated)
inactive: locus YAL040C, strain CLN3, stronger effect = lower value 0.966 | locus YCL061C, strain MRC1 (second series), stronger effect = lower value 0.999 | locus YDR363W, strain ESC2, stronger effect = lower value 0.908 | locus YER002W, strain NOP16, stronger effect = lower value 0.977 | locus YJR075W, strain HOC1, stronger effect = lower value 1.01 | locus YMR307W, strain GAS1, stronger effect = lower value 1.02 | locus YNL128W, strain TEP1, stronger effect = lower value 0.987 | locus YNL175C, strain NOP13, stronger effect = lower value 0.98 | locus YNL197C, strain WHI3, stronger effect = lower value 0.963 | locus YNL224C, strain SQS1, stronger effect = lower value 0.979 | locus YNL322C, strain KRE1, stronger effect = lower value 1.02 | locus YOR083W, strain WHI5 (second series), stronger effect = lower value 0.96
